# Measured values: PubChem BioAssay (NCI)
# This is part of a sample that, as a whole, favours compounds with a hit. Of some 83,000 tested, about 20% had one in any assay.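 Single-concentration screen, 48 h exposure, 96-well plates. Endpoint: percent growth. Below 10 = active.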 Unmarked numbers belong to inactive results. Activity calls are given as the source filed them.
# Legend:
# Assay in all cases: NCI-60 one-dose screen, 48 h (100 = growth as untreated, 0 = no growth, -100 = all killed)
# Settings in all cases: 10 µM unless noted
# NCI-H23 lung = system: NCI-H23 lung
# NCI-H226 lung = system: NCI-H226 lung
# NCI-H322M lung = system: NCI-H322M lung
# HOP-62 NSCLC = system: HOP-62 NSCLC
# NCI-H460 lung = system: NCI-H460 lung
# HOP-92 NSCLC = system: HOP-92 NSCLC
# NCI-H522 lung = system: NCI-H522 lung
# A549/ATCC NSCLC = system: A549/ATCC NSCLC
# 786-0 renal = system: 786-0 renal
# COLO 205 colon = system: COLO 205 colon
# DU-145 prostate = system: DU-145 prostate
# K-562 leukemia = system: K-562 leukemia
# MALME-3M melanoma = system: MALME-3M melanoma
# MDA-MB-231 breast = system: MDA-MB-231 breast
# RXF 393 renal = system: RXF 393 renal
# SF-268 CNS = system: SF-268 CNS
# SF-295 CNS = system: SF-295 CNS
# SF-539 CNS = system: SF-539 CNS
# UACC-257 melanoma = system: UACC-257 melanoma
# M14 melanoma = system: M14 melanoma
SMILES,growth (NCI-H23 lung),growth (NCI-H226 lung),growth (NCI-H322M lung),growth (HOP-62 NSCLC),growth (NCI-H460 lung),growth (HOP-92 NSCLC),growth (NCI-H522 lung),growth (A549/ATCC NSCLC),growth (786-0 renal),growth (COLO 205 colon),growth (DU-145 prostate),growth (K-562 leukemia),growth (MALME-3M melanoma),growth (MDA-MB-231 breast),growth (RXF 393 renal),growth (SF-268 CNS),growth (SF-295 CNS),growth (SF-539 CNS),growth (UACC-257 melanoma),growth (M14 melanoma)
Oc1ccccc1N=Cc1c(O)ccc2ccccc12,88.2%,87.3%,82.6%,83.7%,81.3%,58.3%,81%,95.4%,86.2%,108%,82.3%,80.3%,82.9%,57%,79.2%,78.4%,53.9%,80%,93.2%,62.7%
COc1nc2c(cc1S(=O)(=O)c1ccccc1)CCc1c-2cnn1Cc1ccccc1,54.1%,65.9%,60.1%,56.2%,54%,3.62% (active),43.2%,57.9%,52.3%,60.9%,83.5%,38%,91.3%,59.1%,38.8%,82.2%,42%,73.7%,48.3%,75.9%
C=C(C[n+]1ccccc1)[C@@H]1CC[C@]2(C(=O)OC)CC[C@]3(C)[C@H](CC[C@@H]4[C@@]5(C)CC[C@H](O)C(C)(C)[C@@H]5CC[C@]43C)[C@@H]12,97.4%,89.5%,101%,93.5%,105%,82.9%,78%,105%,102%,102%,114%,95.7%,103%,114%,106%,97%,103%,91.2%,100%,102%
O=C(/C=C\c1ccc2ccccc2n1)c1cc(Cl)ccc1O,63.2%,58.7%,86.1%,97.8%,78.9%,52.3%,94.8%,104%,75.4%,115%,93.3%,79.4%,80.5%,78.3%,84.2%,71.6%,69.9%,87.2%,84.9%,84.6%
COc1cc(NCCCCCN=C(N)NC(N)=NC(C)C)c2ncccc2c1,-37.5% (active),71.2%,50.7%,57%,55.7%,32.5%,-16.1% (active),89.9%,92.3%,-30.3% (active),104%,26.1%,-19.2% (active),22%,131%,29%,98.3%,44.9%,-8.06% (active),67.7%
COc1ccc(S(=O)(=O)NCCNc2nccc(-c3c(-c4cccc(N)c4)nc4sccn34)n2)cc1,103%,96.1%,111%,110%,99.6%,96.2%,91.2%,99.6%,99%,106%,105%,88.9%,101%,104%,107%,99.7%,99.2%,110%,102%,102%
O=C1Nc2c(ccc(Cl)c2Cl)/C1=C/c1cc(Br)c(O)c(Br)c1,73.9%,78.5%,90.3%,79.1%,46.1%,67.1%,9.37% (active),51.4%,74.6%,79.2%,84.6%,51.8%,29.4%,74.8%,75.9%,75.7%,13.4%,51.6%,40%,33.2%
CC(C)(C)n1cc(-c2ccnc(NCCCNS(=O)(=O)c3cccc4ccccc34)c2)c(-c2cccc(O)c2)n1,42.1%,41%,43.4%,47.7%,2.1% (active),37.7%,15.8%,29.2%,-0.248% (active),-79.1% (active),42.5%,-4% (active),-19.2% (active),11.8%,0.843% (active),37.5%,8.6% (active),41.8%,-23.9% (active),2.67% (active)
CC[C@H](CO)Nc1nc(NCc2ccccc2)n2ncc(C(C)C)c2n1,13.3%,10.3%,14.8%,3.3% (active),5.04% (active),-8.83% (active),1.9% (active),19.7%,-2.74% (active),-27% (active),7.53% (active),2.92% (active),-17% (active),8.97% (active),-13.9% (active),5.86% (active),0.519% (active),-46% (active),24.2%,8.94% (active)
COc1ccc(/C=C/C(=O)c2ccc(NC(=O)c3cc4cc5ccccc5nc4s3)cc2)cc1OC,87%,86%,84.2%,92.3%,99.9%,108%,95.9%,105%,106%,99.5%,106%,80.6%,98.6%,91.6%,111%,98.9%,99.4%,99.7%,108%,98.9%
CN1CCN(Cc2ccc(NC(=O)c3cncc(C#Cc4cnc(N)c5cccnc45)c3)cc2C(F)(F)F)CC1,11.4%,-18.6% (active),26.4%,-0.449% (active),7.81% (active),-26.2% (active),28.4%,29%,32.8%,-20.5% (active),24.6%,1.39% (active),-56.8% (active),-20% (active),-18.2% (active),26.3%,12.7%,-28.3% (active),18.8%,-18.8% (active)
O=c1c(/C=C/c2ccco2)nnc(SCCN2CCOCC2)n1/N=C/c1ccc([N+](=O)[O-])cc1,91%,85.5%,113%,101%,103%,90.5%,86.5%,99.4%,95.2%,112%,111%,93.3%,95.9%,103%,87.6%,96.5%,107%,94%,94.1%,99.9%
CCCCCCCCCCCCCCCC(=O)OCC1OC(n2cnc3c(=S)nc(N)[nH]c32)C(OC(=O)CCCCCCCCCCCCCCC)C1OC(=O)CCCCCCCCCCCCCCC (stereo not given),66.2%,76.7%,72.2%,47.8%,63.4%,56%,66.1%,74.3%,61%,90%,39.8%,15.9%,82.6%,47.4%,164%,67.2%,21.1%,79.9%,88.7%,34.1%
COc1cc(C#N)cc(OC)c1OCCN(CCOc1c(OC)cc(C#N)cc1OC)S(=O)(=O)c1ccc(C)cc1,96%,104%,91.6%,100%,112%,88.5%,95.1%,100%,92.7%,113%,115%,94%,108%,112%,70.9%,107%,94.2%,105%,97.7%,99.7%
O=[N+]([O-])c1cccc(-c2nc3sccn3c2-c2ccnc(NCCCNS(=O)(=O)c3ccc(Br)cc3)n2)c1,41.4%,41%,76.1%,74.7%,66.7%,78%,37.4%,53.8%,75.5%,41.3%,58.9%,31.7%,59.9%,67.3%,81.3%,56.6%,48.2%,90.3%,61.1%,45.8%
